Assay [1] in a line: ATG_ISRE_CIS: Attagene CIS-FACTORIAL HepG2 Assay for human Interferon Regulatory Factor 1 (IRF1) binding to an Interferon-Stimulated Response Element (ISRE) (AID 2282948). As to conditions: HepG2 ISRE cis-reporter (Attagene), mRNA transcription readout; actives raise or lower the signal. In outline: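 Signal reflects induction or loss of ISRE-linked reporter mRNA in transiently transfected HepG2 cells after a 24 h treatment, detected by fluorescent RT-PCR fragments on capillary electrophoresis and normalised to DMSO.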

A short description of assay [2]: ATG_M_32_CIS: Attagene CIS-FACTORIAL HepG2 Assay for M32 Transcription Factor (Internal Marker) (AID 2282949).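 Also: background control marker of the multiplexed CIS panel rather than a real target.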 As to conditions: HepG2 Attagene cis-factorial M32 reporter, mRNA; actives raise or lower the signal. The method in brief: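 Using DMSO as baseline, bidirectional curve fits were applied to reporter mRNA signals. These came from transiently transfected HepG2 cells exposed for 24 h, with RNA analysed by RT-PCR, FAM primer extension, HpaI digestion and CE.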

The nature of assay [3]: ATG_M_06_CIS: Attagene CIS-FACTORIAL HepG2 Assay for M06 Transcription Factor (Internal Marker) (AID 2282950). Conditions: HepG2 Attagene CIS-FACTORIAL M06 internal marker reporter; actives raise or lower the signal. In outline: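 Steps: transfect HepG2 with multiplexed cis-element reporter constructs; dose chemical 24 h; extract RNA with DNase treatment; reverse-transcribe, PCR-amplify, 6-FAM label, HpaI digest; separate fragments by capillary electrophoresis. Activity fitted both directions versus DMSO.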

The target in assay [4] is Hypoxia-inducible factor 1-alpha (Homo sapiens) (UniProt Q16665). Description: ATG_HIF1a_CIS: Attagene CIS-FACTORIAL HepG2 Assay for human Hypoxia Inducible Factor 1 (HIF1A) (AID 2282951). Conditions: HepG2 Attagene cis-factorial HIF1a reporter transcription; actives raise or lower the signal. The method in brief: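 Dosed 24 h, transfected HepG2 cells yielded total RNA whose reporter transcripts were RT-PCR-amplified and sized by capillary electrophoresis using fluorescent labelling; DMSO defined baseline, with gain and loss of signal both fitted.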
Sequence of Hypoxia-inducible factor 1-alpha (Homo sapiens) (Q16665 whole entry, looked up): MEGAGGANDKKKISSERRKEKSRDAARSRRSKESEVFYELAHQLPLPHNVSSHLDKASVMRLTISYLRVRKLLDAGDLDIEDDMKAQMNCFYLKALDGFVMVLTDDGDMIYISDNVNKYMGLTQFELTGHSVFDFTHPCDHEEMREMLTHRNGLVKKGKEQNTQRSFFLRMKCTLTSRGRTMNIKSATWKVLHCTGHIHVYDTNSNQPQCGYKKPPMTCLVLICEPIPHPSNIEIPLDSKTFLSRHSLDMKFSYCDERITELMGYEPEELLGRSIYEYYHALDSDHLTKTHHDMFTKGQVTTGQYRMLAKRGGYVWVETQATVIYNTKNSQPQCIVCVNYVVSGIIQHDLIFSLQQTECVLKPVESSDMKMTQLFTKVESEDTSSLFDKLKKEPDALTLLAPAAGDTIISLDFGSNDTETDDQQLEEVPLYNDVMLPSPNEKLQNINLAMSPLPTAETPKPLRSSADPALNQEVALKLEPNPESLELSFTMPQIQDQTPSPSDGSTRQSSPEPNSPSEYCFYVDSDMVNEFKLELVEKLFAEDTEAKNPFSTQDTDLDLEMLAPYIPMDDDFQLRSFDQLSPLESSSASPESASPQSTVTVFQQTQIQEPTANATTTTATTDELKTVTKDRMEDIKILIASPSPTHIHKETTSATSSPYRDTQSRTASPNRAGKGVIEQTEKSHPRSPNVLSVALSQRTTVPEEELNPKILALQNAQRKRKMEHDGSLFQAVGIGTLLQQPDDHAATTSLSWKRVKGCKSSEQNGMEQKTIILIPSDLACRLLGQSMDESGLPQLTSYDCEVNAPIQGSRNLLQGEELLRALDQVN

The target in assay [5] is Hepatocyte nuclear factor 6 (Homo sapiens) (UniProt Q9UBC0). Description: ATG_HNF6_CIS: Attagene CIS-FACTORIAL HepG2 Assay for human Hepatocyte Nuclear Factor 6 (HNF6) (AID 2282952). As to conditions: HepG2 Attagene cis-factorial HNF6 reporter transcription; actives raise or lower the signal. The method in brief: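 Twenty-four-hour chemical treatment of reporter-transfected HepG2 cells precedes RNA isolation, DNase-treated reverse transcription and PCR of reporter sequences. Labelled fragments are sized by capillary electrophoresis and fitted bidirectionally versus DMSO.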
Sequence of Hepatocyte nuclear factor 6 (Homo sapiens) (Q9UBC0 whole entry, looked up, the tested form may be a part): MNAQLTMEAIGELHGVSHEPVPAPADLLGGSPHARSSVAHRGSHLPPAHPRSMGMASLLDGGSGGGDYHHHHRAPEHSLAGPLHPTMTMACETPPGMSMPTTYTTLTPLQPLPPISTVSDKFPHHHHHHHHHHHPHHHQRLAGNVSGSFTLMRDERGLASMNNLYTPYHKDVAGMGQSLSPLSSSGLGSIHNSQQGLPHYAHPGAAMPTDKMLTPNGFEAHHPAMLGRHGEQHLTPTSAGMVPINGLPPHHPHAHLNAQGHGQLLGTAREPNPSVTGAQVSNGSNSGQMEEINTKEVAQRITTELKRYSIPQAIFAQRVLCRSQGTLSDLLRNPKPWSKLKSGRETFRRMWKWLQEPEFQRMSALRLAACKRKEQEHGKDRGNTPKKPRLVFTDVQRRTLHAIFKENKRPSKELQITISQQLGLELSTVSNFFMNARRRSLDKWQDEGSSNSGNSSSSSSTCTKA

Assay [6] has as its target Heat shock factor protein 1 (Homo sapiens) (UniProt Q00613). Description: ATG_HSE_CIS: Attagene CIS-FACTORIAL HepG2 Assay for human Heat Shock Transcription Factor 1 (HSE) (AID 2282953). Conditions: HepG2 HSE cis-reporter, Attagene RNA transcription; actives raise or lower the signal. The method in brief: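 Cells were transfected with cis-element-driven reporter constructs, dosed for 24 h, then total RNA was reverse-transcribed and reporter cDNA amplified, FAM-labelled and digested with HpaI. Fragments were resolved by capillary electrophoresis; gain or loss was fitted against DMSO.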

Assay [7] is described as follows: ATG_MRE_CIS: Attagene CIS-FACTORIAL HepG2 Assay for human Metal Responsive Element (MRE) (AID 2282954). As to conditions: HepG2 MRE cis-reporter transcription, Attagene multiplex; actives raise or lower the signal. In outline:
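Readout: capillary electrophoresis of 6-FAM-labelled, HpaI-digested RT-PCR reporter products. System: HepG2 cells carrying transient multiplexed cis reporters, dosed 24 h. Analysis: bidirectional fit, DMSO baseline.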

Assay [8] in a line: ATG_PBREM_CIS: Attagene CIS-FACTORIAL HepG2 Assay for human Phenobarbital-responsive Enhancer Module (PBREM) (AID 2282955). As to conditions: HepG2 PBREM cis-reporter, Attagene multiplexed transcription; actives raise or lower the signal. In outline:
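Transfected liver-derived HepG2 cells exposed 24 h; PBREM reporter transcript quantified via RT-PCR and capillary electrophoresis, with activity in either direction referenced to DMSO.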

The target in assay [9] is Paired box protein Pax-6 (Homo sapiens) (UniProt P26367). Kind of assay: ATG_Pax6_CIS: Attagene CIS-FACTORIAL HepG2 Assay for human Paired Box 6 (PAX6) (AID 2282956). Conditions: HepG2 CIS-FACTORIAL PAX6 reporter transcription, RNA readout; actives raise or lower the signal. The method in brief: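 Values derive from bidirectional curve fitting of reporter mRNA signal relative to DMSO. HepG2 cells bearing transfected cis-regulated MRTUs were exposed for 24 h; transcripts were read by RT-PCR and capillary electrophoresis.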
Sequence of Paired box protein Pax-6 (Homo sapiens) (P26367 whole entry, looked up): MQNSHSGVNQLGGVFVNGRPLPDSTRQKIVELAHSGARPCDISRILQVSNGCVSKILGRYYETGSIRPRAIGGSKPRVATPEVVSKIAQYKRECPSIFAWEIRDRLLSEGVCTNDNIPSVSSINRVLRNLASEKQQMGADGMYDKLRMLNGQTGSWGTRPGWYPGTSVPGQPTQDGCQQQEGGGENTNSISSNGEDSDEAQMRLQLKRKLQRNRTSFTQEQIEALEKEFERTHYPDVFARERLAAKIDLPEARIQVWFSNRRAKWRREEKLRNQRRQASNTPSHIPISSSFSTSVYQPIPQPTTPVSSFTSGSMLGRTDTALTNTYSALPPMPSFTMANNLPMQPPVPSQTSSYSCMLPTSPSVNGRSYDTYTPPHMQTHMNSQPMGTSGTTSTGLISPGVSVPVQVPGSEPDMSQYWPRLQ

The nature of assay [10]: ATG_PXRE_CIS: Attagene CIS-FACTORIAL HepG2 Assay for human Pregnane X Receptor Element (PXRE) (AID 2282957). As to conditions: HepG2 Attagene CIS-FACTORIAL PXRE reporter, mRNA; actives raise or lower the signal. In outline:
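Bidirectional activity, baselined to DMSO, derived from reporter mRNA fluorescence (RT-PCR plus capillary electrophoresis) in HepG2 cells bearing cis-promoter reporter units, 24 h exposure.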

This note sets out measurements from PubChem BioAssay (EPA / NIEHS).

Several values for one entry are separate records, joined by “and”; a condition that tells them apart may be missing. Equal entries are not always repeated. Where a structure was tested more than once in an assay, its records may differ in their call. Activity calls are given as the source filed them. The calls were made as follows: active = hit-call score of the fitted dose curve at least 0.9, where 1 is the maximum; inactive = score below 0.9.

Sequence of Heat shock factor protein 1 (Homo sapiens) (Q00613 whole entry, looked up, the tested form may be a part): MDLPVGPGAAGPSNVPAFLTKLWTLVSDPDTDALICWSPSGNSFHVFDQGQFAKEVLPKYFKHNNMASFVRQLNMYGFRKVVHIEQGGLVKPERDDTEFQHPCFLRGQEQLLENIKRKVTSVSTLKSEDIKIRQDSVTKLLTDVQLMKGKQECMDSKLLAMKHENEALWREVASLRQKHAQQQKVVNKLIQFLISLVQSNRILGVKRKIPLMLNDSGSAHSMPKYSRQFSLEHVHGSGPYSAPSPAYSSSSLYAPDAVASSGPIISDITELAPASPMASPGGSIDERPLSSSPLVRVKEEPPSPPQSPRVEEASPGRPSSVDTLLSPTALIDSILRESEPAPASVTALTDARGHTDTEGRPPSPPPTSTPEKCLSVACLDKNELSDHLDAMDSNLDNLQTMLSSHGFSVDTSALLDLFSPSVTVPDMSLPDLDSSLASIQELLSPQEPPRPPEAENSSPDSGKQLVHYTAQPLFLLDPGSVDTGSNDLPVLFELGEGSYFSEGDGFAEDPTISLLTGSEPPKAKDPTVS

By AC50 is commonly meant the concentration at which the activity in the assay is half-maximal. With `CCCCc1nc2cccnc2n1Cc1ccc(-c2ccccc2-c2nnn[nH]2)cc1`, the result in assay [1], in [2], in assay [3], in [4], in assay [5] and in assay [6] was inactive. Also, the call in assay [7], in [8] and in assay [9] was inactive. The concentration at half-maximal activity (AC50) in assay [10] was 27.2 µM (active).
Regarding `Cc1occc(=O)c1O`, the call in assay [1], in [2], in assay [3], in [4], in assay [5] and in assay [6] was inactive. Besides, the compound was classed as inactive in [7], in assay [8], in assay [9] and in assay [10].
In the case of `S=c1[nH]c2ccccc2s1`, the AC50 was 41.8 µM (active) in [1] and 61.2 µM (active) in assay [10]. For the same compound, the result in assay [2], in [3], in [4], in [5], in assay [6] and in assay [7] was inactive. Besides, the outcome in [8] and in assay [9] was inactive.
For the compound `O=C(NS(=O)(=O)/C=C/c1cccs1)c1ccc(F)cc1Br`, the compound was called inactive in assay [1], in assay [2], in [3], in assay [4], in assay [5] and in assay [6]. In addition, the outcome in assay [7], in assay [8] and in assay [9] was inactive. Besides, the half-maximal activity concentration (AC50) in assay [10] was 13.7 µM (active).
`CCCCOC(=O)CCCCC(=O)OCCCC`: the compound was called inactive in assay [1], in [2], in [3], in assay [4], in [5] and in [6]. For the same compound, the call in assay [7], in assay [9] and in [10] was inactive.
For the compound `CCN(CC)CCOc1ccc(C(=C(Cl)c2ccccc2)c2ccccc2)cc1`, the compound was called inactive in assay [1], in [2], in assay [3], in assay [4], in assay [5] and in [6]. The outcome in assay [7], in [8] and in assay [9] was inactive. In addition, the AC50 is 9.35 µM (active) in assay [4]; 11.4 µM (active) in assay [5]; 14.3 µM (active) in assay [6]; 13.8 µM (active) in assay [7]; 10.4 µM (active) in assay [9]; 945 nM (active) [middle of 4 runs] in assay [10].
Regarding `CC1(C)C(=O)NC(=O)N1CO`, the outcome in assay [1], in assay [2], in assay [3], in [4], in assay [5] and in assay [6] was inactive. Further, the compound was called inactive in assay [7], in [8], in assay [9] and in assay [10].
In the case of `OCC(CO)n1cnc(-c2ccc(F)cc2)c1-c1ccnc(Oc2ccccc2)n1`, the compound was classed as inactive in assay [1], in [2], in assay [3], in assay [4], in [5] and in assay [6]. Moreover, the call in assay [7], in assay [8] and in assay [9] was inactive. Also, the AC50 in assay [10] was 7.89 µM (active).
For the compound `CCCCCCC(C=O)=Cc1ccccc1`, the outcome in [1], in assay [2], in assay [3], in [4], in assay [5] and in [8] was inactive. For the same compound, in assay [9], the call was inactive. The AC50 in [6] is 157 µM (active) and 93.3 µM (active); in assay [7], 137 µM (active) and 89.2 µM (active); in [10] it was 25.2 µM (active) and 15.7 µM (active).
Turning to `O=C1CCCCC1`, the outcome in assay [1], in assay [2], in [3], in [4], in [5] and in assay [6] was inactive. For the same compound, the compound was called inactive in [7], in assay [8], in assay [9] and in assay [10].
Consider `CN(C)C(=O)NC1(c2ccccc2)CCN(CCC[C@]2(c3ccc(Cl)c(Cl)c3)CCCN(C(=O)c3ccccc3)C2)CC1`, for which the call in [1], in assay [2], in assay [3], in assay [4], in [5] and in [6] was inactive. In assay [8], the result was inactive. For the same compound, the results for the AC50 in assay [7], in [9] and in assay [10] were 4.19 µM (active), 4.94 µM (active) and 0.119 µM (active), respectively.
In the case of `O=C(Oc1ccccc1)c1cccc(C(=O)Oc2ccccc2)c1`, the call in assay [1], in assay [2], in assay [3], in [4], in assay [5] and in [6] was inactive. In addition, the compound was classed as inactive in assay [7], in assay [8], in [9] and in assay [10].
Take `CC(C)COC(=O)CCCCC(=O)OCC(C)C`: the outcome in assay [1], in [2], in [3], in assay [4], in assay [5] and in assay [6] was inactive. Further, the compound was classed as inactive in [7], in assay [9] and in assay [10].
